Rows were chosen to be rich in hits. Some 6% of all compounds tested hit in one or more screens of this group.
D1 potentiator = enhances dopamine response at the human D1 receptor | HEK293 TREx D1 cells, calcium flux, dopamine EC20 potentiation | potentiation, % at 10 µM | hit rate 0.036% among 360,000 | AID 504651; in the data active = potentiation above about 30%
D1 antagonist = antagonists of human D1 dopamine receptor | activity change, negative = inhibition, % at 10 µM | hit rate 3.2% among 360,000 | HEK293 TREx D1 cells, calcium flux, dopamine EC80; hits give low values | P21728; in the data active = activity change below about -30%
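Compound effects on dopamine-evoked calcium signalling were measured in tetracycline-induced HEK293 Trex D1 cells. Dopamine at EC80 followed a 180 s compound pre-read, and fluorescence was tracked kinetically for 180 s more.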
D1 agonist = activates the human D1 dopamine receptor | P21728 | activation, % at 2 µM | hit rate 1% among 360,000 | AID 504660 | HEK293 T-REx D1 cells, calcium flux, agonist mode; in the data active = activation above about 30%
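Tetracycline-induced HEK293 TREx D1 cells, force-coupled to calcium signalling, were dye-loaded with a no-wash calcium kit. Compound was pin-added after a 10 s baseline. Fluorescence was read kinetically at 1 cycle/s for 180 s, with calcium rises flagged as agonism.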
DRD3 antagonist = blocks the human D3 dopamine receptor; D3R cells, DiscoveRx beta-arrestin luminescence, antagonist mode; hits give low values; hit rate 2.5% among 360,000; max response, negative = inhibition, %; P35462; in the data active = max response below about -50%; inconclusive = no clear call, values can overlap the other calls
Target sequence (P35462 whole entry, looked up): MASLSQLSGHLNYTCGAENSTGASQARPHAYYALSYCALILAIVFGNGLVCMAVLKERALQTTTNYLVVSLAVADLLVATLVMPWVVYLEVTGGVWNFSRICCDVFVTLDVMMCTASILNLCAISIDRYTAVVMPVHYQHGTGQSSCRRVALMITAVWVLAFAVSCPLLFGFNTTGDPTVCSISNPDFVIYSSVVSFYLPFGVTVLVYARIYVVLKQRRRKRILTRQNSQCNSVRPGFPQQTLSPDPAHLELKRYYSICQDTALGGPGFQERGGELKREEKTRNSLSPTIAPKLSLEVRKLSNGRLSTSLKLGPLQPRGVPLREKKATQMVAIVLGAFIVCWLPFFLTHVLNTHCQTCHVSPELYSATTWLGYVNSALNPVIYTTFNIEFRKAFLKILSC
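Cells expressing the human receptor were seeded at 1500 cells/well, incubated overnight at 37 degrees C in 5% CO2, then exposed to library compounds with dopamine controls for 90 minutes at 37 degrees C before luminescent detection.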
DRD3 agonist = D3 dopamine receptor (human) agonism; P35462; D3R DiscoveRx beta-arrestin cells, luminescence, 90 min; max activation, %; hit rate 0.58% among 410,000; AID 652048; in the data active = max activation above about 30%
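Agonist mode: compounds and dopamine controls were applied to plated cells for 90 min at 37 degrees C after an overnight attachment at 1500 cells/well. Luminescent read-out followed 30 - 60 minutes at room temperature with DiscoveRx detection reagent.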
Numbers stand for hits; – = inactive; ? = inconclusive; · = no result shown.

SMILES	D1 potentiator	D1 antagonist	D1 agonist	DRD3 antagonist	DRD3 agonist
CC1(C(=O)NS(=O)(=O)c2cccc(Cl)c2)CCN1C(=O)CC1CCCCC1 (configuration not stated)	·	·	·	–	–
Cc1ccc2oc(C(=O)NCc3ccccc3)cc(=O)c2c1	–	–	–	–	–
CCN(CC)Cc1c(C(=O)N/N=C/c2c(Cl)cccc2Cl)nnn1-c1nonc1N	–	–	–	–	30
O=C(/C=C/Sc1ccc(C(F)(F)F)cn1)c1ccccc1	–	–	–	-69	–
Nn1c(SCC(=O)Nc2ccccc2F)nc2ccccc2c1=O	–	–	–	–	40
O=C(NC(c1ccc(Cl)cc1)c1cnccn1)C1CCN(Cc2ccccc2)CC1 (configuration not stated)	·	·	·	–	–
COc1cc(OC)c(OC)cc1/C=C/c1nc2cc3ccccc3cc2c(=O)n1-c1ccc(F)cc1F	–	–	42	·	–
COc1ccc(NC(=S)Nc2cc(-c3ccccc3)[nH]n2)cc1Cl	–	-79	–	–	–
CCCOP(=O)(OCCC)C(Nc1ccc(C(C)C)cc1)c1ccc([N+](=O)[O-])cc1 (configuration not stated)	–	-33.0	–	–	–
CC1(C)OC(=O)C(=CNc2ncccn2)C(=O)O1	–	–	–	-68.3	–
Cc1ccc(C2=NS(=O)(=O)N(C)C(C(=O)NCc3ccc(F)cc3)=C2)cc1	–	–	–	–	–
O=C(Nc1ccc(Cl)c(Cl)c1)Nn1cnnc1	–	–	–	–	–
O=C(CCc1ccccc1)N1CCc2c([nH]c3ccccc23)C1c1ccc(F)cc1 (configuration not stated)	–	–	–	·	–
O=C(CCCCCCN1C(=O)c2ccccc2C1=O)N1CCC(c2ccccc2)C1 (configuration not stated)	–	-44	–	–	–
Oc1ccc(Cc2ncc(C(F)(F)F)cc2Cl)cc1	–	–	–	–	–
CCCCN(CC)CCCNC(=O)c1c(C)oc2ncnc(N3CCOCC3)c12	–	–	–	·	60
CC(C(=O)Nc1cc(C(F)(F)F)ccc1Cl)n1nnc2sc3c(c2c1=O)CCCC3 (configuration not stated)	–	–	–	·	–
COc1cc([N+](=O)[O-])cc(/C=N/NC(=O)C(C)Nc2cccc3ccccc23)c1O (configuration not stated)	–	–	–	-84.2	–
Cc1ccc(CNC(=O)c2ccc3c(c2)N(Cc2cccc(C)c2)C(=O)CS3)cc1	–	–	–	·	–
CN1/C(=C\C(=S)NC(=O)c2cccc(Br)c2)C(C)(C)c2ccccc21	–	-69.4	–	–	–
O=C(O)c1cccc(OCCN2CCCC2=O)c1	–	-32	–	–	–
CC(C)(C)OC(=O)N1CCC(NC(=O)c2nc[nH]c2C(=O)N2CCN(C(=O)OC(C)(C)C)CC2)CC1	–	–	–	–	–
COc1cc(Cl)cc(/C=C/c2ccc3cccc(O)c3n2)c1OC	–	–	–	-94	–
CCc1cc(=O)[nH]c(SCc2nc(-c3cccc(Cl)c3)no2)n1	–	–	–	·	–
CC1(C)CC(=O)C2=C(C1)Nc1ccccc1NC2	–	-51	–	–	–
SMILES	D1 potentiator	D1 antagonist	D1 agonist	DRD3 antagonist	DRD3 agonist
COc1ccc(N(CC(=O)Nc2cccc(Cl)c2C)S(=O)(=O)c2c(C)nn(C)c2C)cc1	–	–	–	·	–
C[C@]12CCC(=O)C=C1CC[C@@H]1[C@@H]2[C@@H](O)C[C@@]2(C)[C@H]1CC[C@]2(O)C(=O)COP(=O)(O)O	·	·	·	·	–
Cc1ccc(Cl)cc1N1CCN(CCNC(=O)Nc2ccccc2Cl)CC1	–	–	–	·	–
NC(=O)NC(=O)CC1S/C(=N/N=C2\CSC(=O)N2)NC1=O (configuration not stated)	–	–	–	–	–
CC(C)CC(NC(=O)C1CCCN1C(=O)OC(C)(C)C)C(=O)NCC(N)=O (configuration not stated)	–	–	–	-58	–
COC(=O)CNC(=O)c1cccc(Cl)c1	–	-32	–	–	–
CCOC(=O)Cc1csc(NC(=O)NC2(C(F)(F)F)Oc3ccc(Cl)cc3O2)n1 (configuration not stated)	–	–	–	–	–
COc1cc2c(cc1OC)C(C1C(=O)CC(C)(C)CC1=O)N(C(=O)CCl)CC2 (configuration not stated)	–	–	–	–	–
Cc1cccnc1C(c1ccc(F)cc1)N(C)C(=O)C1CCN(CCOc2ccc(Cl)cc2Cl)CC1 (configuration not stated)	·	·	·	-74	–
CC(=O)NC/C(C)=N\Nc1ccc([N+](=O)[O-])cc1	–	–	35.4	–	–
O=C(c1ccc(Cl)cc1)[C@@H]1[C@@H]2C(=O)N(c3ccc(Cl)cc3)C(=O)[C@@H]2C2c3ccccc3C=NN21 (some centres not stated)	–	-35.0	–	–	–
Cc1ccc(N(C)S(=O)(=O)c2cccc(C(=O)Nc3ccc(N4CCOCC4)cc3)c2)cc1	–	-39	–	–	–
CCN(CC)S(=O)(=O)c1ccc(Cl)c(C(=O)Oc2cccnc2)c1	–	–	–	–	–
OC(CNc1ccccc1)COc1ccc(OCC(O)CNc2ccccc2)cc1 (configuration not stated)	–	-40	–	–	–
Cc1nn(-c2ccc(C(=O)N3CCN(S(=O)(=O)c4ccccc4C(F)(F)F)CC3)cc2)c(C)c1Cl	–	–	–	–	112
COCC1CCCN(Cc2cn(-c3ccccc3F)nc2-c2cc(C)sc2C)C1 (configuration not stated)	–	–	–	-70.8	–
Cc1c(Cl)sn(-c2ccc(Cl)cc2)c1=O	–	–	–	-52.1	–
COc1ccc(NC(=O)CCS(=O)(=O)c2ccc3c(c2)n(C)c(=O)c(=O)n3C)cc1Cl	–	–	–	·	–
Cc1ccsc1C(=O)N/N=C/C=C/c1ccccc1[N+](=O)[O-]	–	–	–	-85	–
CN1CCN(C(=O)CSc2ccc(C(F)(F)F)cc2[N+](=O)[O-])CC1	–	-65	–	–	–
Cc1ccc(Nc2c(-c3ccccn3)nc3ccc(C)cn23)cc1	–	–	–	-78	–
OCCO[C@@H]1[C@@H](O)[C@H](O)[C@@H](CO)O[C@@H]1O	·	·	·	·	–
COc1cc(NC(=O)CN2C(=O)CN(C)C(=O)c3ccccc32)cc(OC)c1OC	–	–	–	·	–
CN(C)CCOCCOc1ccc(Cl)cc1Br	–	–	–	-76	–
Cc1c(OC(C)C(=O)NCc2ccccn2)ccc2c3c(c(=O)oc12)CCCC3 (configuration not stated)	–	-37	–	–	–
Cc1cc(/C=C(\C#N)C(N)=O)c(C)n1-c1ccc(N2CCOCC2)c([N+](=O)[O-])c1	–	-32	–	–	–
CCOC(=O)C1=C(CNCCc2ccc(Cl)cc2)NC(=O)NC1c1ccc2c(c1)OCO2 (configuration not stated)	–	–	–	–	–
COc1ccccc1NC(=S)NNC(=O)c1ccccc1Br	–	-80	–	–	–
O=c1[nH]c2ccccc2n1CCCN1CCCCC1	–	–	–	-61.1	–
Cc1[nH]n2c(=O)cc(-c3ccc(Cl)cc3)nc2c1-c1ccccc1	–	–	–	·	–

From PubChem BioAssay
